High-throughput results as filed in PubChem.
SKKanGAS inh – S. pyogenes SKKanGAS growth inhibitors in kanamycin, primary screen, streptokinase expression inhibitor project, SKKanGAS strain, BacTiter-Glo luminescence; AID 1662, 2009; inhibition, % at 7.5 µM; 300,000 tested, 1.3% active; 6 h;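 active = mean replicate score, as percent of positive control median, at least 50; inconclusive = mean below 50 but one replicate at or above 50; inactive = mean and every replicate below 50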;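 also: strain carries kanamycin resistance gene driven by streptokinase promoter and grows in 40 µg/ml kanamycin; loss of luminescence reflects streptokinase promoter inhibition or plain growth inhibition; 0% = median of DMSO wells and 100% = positive control at its reference dose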
tim10-1 inh – growth inhibitors of tim10-1 mutant yeast, primary screen, luminescence, uHTS | S. cerevisiae tim10-1 ts strain growth, BacTiter-Glo, 24 h | inhibition, % at 20 µM | 330,000 tested, 2.2% active | AID 463190, 2010;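 active = inhibition of at least 40%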;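 also: mutant grown at 25 °C; 0% = DMSO wells with yeast and 100% = wells holding no yeast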
PfHsp90 set2 – growth inhibition of PfHsp90-expressing yeast, primary screen, antimalarial PfHsp90 inhibitor project, S. cerevisiae, BacTiter-Glo luminescence, single point, set 2; BacTiter-Glo ATP, 48 h; yeast lacking PDR1 and PDR3 efflux regulators; inhibition, % at 9.4 µM; 310,000 tested, 0.32% active;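 active = every replicate shows inhibition above about 80%, whatever the replicate mean, limit read from the data; inconclusive = mean inhibition reaches the set limit but some replicate falls short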;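 also: 0% = DMSO neutral controls and 100% = 20 µM radicicol positive controls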
Calb FLC – C. albicans growth inhibition with fluconazole, primary screen, CaCi-2 strain, Alamar Blue fluorescence | 300,000 tested, 0.57% active | C. albicans CaCi-2 (fluconazole-resistant clinical isolate) + fluconazole, 48 h | AID 1979, 2009 | growth inhibition, % (concentration not given with the values);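 active = growth inhibition above about 58% in most replicates, limit read from the data, passing the limit was not always enough; inconclusive = exactly half the replicates above a set limit; inactive = most replicates below a set limit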;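 also: all wells also contain fluconazole at 8 µg/ml as a sub-toxic cotreatment; 0% = median of DMSO wells and 100% = median of geldanamycin control wells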
TIM10 inh – growth inhibitors of isogenic TIM10 control yeast, primary screen, counter-screen for tim10-1 yeast inhibitor project, luminescence, uHTS | S. cerevisiae TIM10 strain growth, BacTiter-Glo luminescence, 24 h | inhibition, % at 10 µM | 330,000 tested, 1.4% active;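 active = inhibition of 40% or more at the single tested concentration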;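 also: wild-type TIM10 isogenic control strain grown at permissive 25 °C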
tim23-1 inh – growth inhibitors of tim23-1 mutant yeast, primary screen, luminescence, uHTS | S. cerevisiae tim23-1 growth, BacTiter-Glo luminescence, 24 h | inhibition, % at 20 µM | 330,000 tested, 1.3% active | AID 463212, 2010;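 active = growth inhibition of the mutant yeast at or above 50%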;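 also: temperature-sensitive mutant grown at 25 °C; plate controls were DMSO-treated mutant yeast for no effect and medium wells lacking yeast for full effect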
tim10-1 conf – growth inhibitors of tim10-1 mutant yeast, confirmation, single concentration, luminescence, S. cerevisiae. shares compounds with tim10-1 inh. S. cerevisiae tim10-1 ts strain growth, BacTiter-Glo, 24 h. inhibition, % at 20 µM. 7,400 tested, 56% active;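 active = inhibition of yeast growth at or above a set limit in either of two repeat tests at 20 µM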;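 also: tim10-1 mutant grown at permissive 25 °C to find synthetic lethal compounds; 0% = DMSO yeast wells and 100% = medium wells without yeast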
* = called active by the depositor; ? = inconclusive; · = no result shown. Shown are actives, neighbours in structure and some others; about 4.7% of the full set was active somewhere.

SMILES	SKKanGAS inh	tim10-1 inh	PfHsp90 set2	Calb FLC	TIM10 inh	tim23-1 inh	tim10-1 conf
C=CCNc1nc(C(=O)OCC(=O)N(Cc2ccccc2)C(C)C)cs1	·	16.1	18.0	·	16.0	22.5	·
O=S(=O)(C/C(=C/CO)S(=O)(=O)c1ccccc1)c1ccccc1	3.0	44.2*	-32.3	12.0	17.6	26.0	19.4
CCCCNC(=O)O/N=C(\N)CS(=O)(=O)C(C)(C)C	-1.7	7.9	-20.1	-15.1	9.1	11.7	·
Cc1nc2ccc(NC(=O)c3cc(S(=O)(=O)N4CCOCC4)ccc3C)cc2s1	0.9	5.7	6.4	-0.5	10.1	-6.6	·
COC(=O)c1ccc(/C=C/C(=O)c2cccc(OC)c2)cc1	17.7	42.1*	6.7	-3.5	20.4	35.7	34.4*
COC(=O)c1c(NC(=O)CSc2ccccc2N)sc(C)c1C	14.1	45.8*	2.7	0.3	21.2	37.0	36.0*
CCCC(=O)NC(c1ccco1)c1cc(Cl)c2cccnc2c1O (stereo not given)	71.2*	50.2*	104.7*	1.6	21.0	47.6	23.6
N/C(=N\OC(=O)c1cccs1)c1cccc([N+](=O)[O-])c1	-9.4	46.9*	-3.7	-6.1	12.6	12.2	39.0*
COc1ccc(OC)c(NC(=O)c2cccc(NC(=O)c3ccccc3C(=O)O)c2)c1	4.1	8.5	18.1	-6.0	0.5	5.6	·
O=C(Cc1ccc2c(c1)OCCO2)Nc1cc(C(F)(F)F)ccc1N1CCOCC1	·	41.3*	-13.3	·	14.3	42.4	27.7
COc1ccc(-c2nc3ccccn3c2NCc2ccc3c(c2)OCO3)cc1	-0.5	42.4*	9.4	-44.7	34.3	38.7	13.2
O=C(OCc1ccccc1Cl)C1CC(=O)N(Cc2ccco2)C1 (stereo not given)	-0.6	-4.2	-0.1	1.5	4.9	9.7	·
CNC(=S)N1C2CCCC1CC(NC(=O)c1ccc(F)cc1)C2 (stereo not given)	-2.4	2.2	21.1	2.4	-6.8	-7.1	·
COc1ccc(C(=O)NCC(=O)Nc2ccc(-c3ccccc3)cc2)cc1	-7.4	-6.4	-10.7	-4.5	-13.6	-16.4	·
CC(=O)c1c(C)[nH]c(C(=O)Nc2nc(-c3ccc(-c4ccccc4)cc3)cs2)c1C	52.0*	45.4*	8.3	34.8	15.2	21.4	26.6
CC1CCN(Cc2nnnn2-c2ccc(Cl)cc2)CC1	0.0	56.5*	-2.2	3.5	17.3	49.5	36.8*
O=C(c1ccc(S(=O)(=O)Cc2cc(F)ccc2F)c([N+](=O)[O-])c1)N1CCCCC1	-4.2	43.5*	-3.5	-4.5	19.7	44.0	28.8*
CC(=O)N1CCC(C(=O)NCCOc2ccc(C)cc2)CC1	2.3	2.1	-15.5	-4.9	-11.9	13.4	·
Cc1ccc(NC(=S)Nc2ccc(Cl)c(Cl)c2)c(OC(F)F)c1	1.7	60.8*	11.8	11.0	32.4	47.6	38.5*
c1ccc(-c2nc(-n3ccnc3)nc(-n3ccnc3)n2)cc1	13.9	21.4	·	6.5	-28.7	47.9	·
CCc1nnc(N/N=C/c2ccc(N3CCC(C)CC3)c([N+](=O)[O-])c2)n1N	0.0	47.6*	-47.0	17.6	36.1	30.6	42.0*
Cc1cccc(C2Nc3cccc4cccc(c34)N2)c1	4.9	40.7*	-11.9	3.9	35.9	41.0	23.6
CN(CC(=O)Nc1cccc(F)c1)C(=O)/C=C/c1cn(Cc2ccccc2)nc1-c1cccnc1	-9.3	4.7	·	-2.3	4.5	7.5	·
CCN(CC)CCCNC(=O)CCn1nc(-c2ccccc2)ccc1=O	-2.3	2.5	36.1	-14.7	3.4	-4.3	·
CN(Cc1ccccc1)C(=O)c1ccc(NC(=O)Cc2cccc(NC(=O)C3CCN(C(=O)C4CCCC4)CC3)c2)cc1	·	7.1	-14.3	·	-3.1	13.0	·
SMILES	SKKanGAS inh	tim10-1 inh	PfHsp90 set2	Calb FLC	TIM10 inh	tim23-1 inh	tim10-1 conf
CCOC(=O)c1sc(NC(=O)c2cc3ccccc3o2)nc1C	8.0	6.1	·	0.7	-31.4	-1.1	·
O=C(c1ccc(S(=O)(=O)Cc2ccccc2Cl)c([N+](=O)[O-])c1)N1CCN(c2ccccn2)CC1	-2.5	52.2*	5.9	41.3	39.1	43.7	38.6*
Oc1cc(Br)ccc1C=Nc1ccc(N2CCCCC2)cc1	-0.8	42.1*	-9.4	7.7	19.4	49.7	25.6
N=C1/C(=C/c2ccc(-c3cccc(C(=O)O)c3)o2)C(=O)N=C2SC(CC(=O)N3CCOCC3)=NN12	4.4	-15.0	-14.6	1.6	21.0	8.0	·
Cc1onc(-c2ccccc2Cl)c1C(=O)N1CCN(c2nc3ccccc3s2)CC1	7.7	49.1*	1.6	8.2	32.7	32.2	29.0
COc1ccc(NC(=O)CN(C)S(=O)(=O)c2cnc[nH]2)cc1Cl	0.3	-5.1	-30.8	19.8	-10.6	1.6	·
COc1cc2c(c3ccccc13)CCCC2=O	·	·	7.6	·	·	·	·
O=C(Nc1nc(-c2ccccn2)cs1)C1CCCC1	-1.8	28.2	-4.9	54.3	15.4	2.1	·
CCN1Cc2cc(OC)ccc2-c2ccccc2S1(=O)=O	·	21.6	-0.2	·	1.2	31.4	·
N#CC(C#N)=c1ccc2c(c1)NC1(CCCCC1)N=2	19.2	46.4*	42.4	69.4	28.6	44.5	41.8*
CN(C)c1ccc(N=Cc2cccn2C)cc1	15.5	14.1	10.2	84.5*	0.4	12.3	·
C(=N\N1CCOCC1)/c1cn(-c2ccccc2)nc1-c1ccccc1	-16.5	48.9*	13.2	9.2	7.7	49.6	39.8*
COC(=O)c1cccc(NC(=O)c2cc3sccc3n2C)c1	-5.0	43.6*	11.2	-3.4	31.0	33.8	30.8
CCn1c(=O)c(C(=O)Nc2ccc(C)cc2)c(O)c2ccccc21	-2.9	-14.0	7.3	-4.6	-8.8	6.9	·
COc1ccc(NC(=O)CC2C(=O)N(c3cccc(C)c3)C(=O)N2C2CCCCC2)cc1 (stereo not given)	-0.7	40.0	·	?	11.5	23.0	23.3
Cc1[nH]c(C)c(S(=O)(=O)N2CCN(c3ccccc3)CC2)c1C(=O)N1CCCCC1	-0.8	-16.5	-35.8	4.8	0.4	1.4	·
CC(=O)N1CC(C)Sc2ccc(S(=O)(=O)NC3CCCCC3C)cc21 (stereo not given)	2.4	20.2	5.6	0.1	16.7	31.3	·
CCc1ccc2c(CN3CCN(S(=O)(=O)c4cccs4)CC3)cc(=O)oc2c1	5.8	41.3*	-0.1	9.3	23.0	33.9	28.9
